An excerpt weighted towards active compounds, which were near 11% of everything screened.
SW480 rereplic: A quantitative high throughput screen for small molecules that induce DNA re-replication in SW480 colon adenocarcinoma cells; SW480 DNA re-replication, Hoechst DNA content imaging, 48 h; Potency, µM (doses to about 46.1 µM), inactives show at the highest dose re-replication activation, hits mostly activators; hit rate 1.8% among 340,000; AID 624297, 2012; note: potency is the fitted concentration of half-maximal effect; % of control where 0% means no effect; nearly all actives have a fitted effect of over 55% in size
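DNA re-replication was detected as more nuclei of elevated Hoechst intensity after 48 hr exposure to compound (23 nL pinned per well of 250 cells).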
VP16 counter: VP16 counterscreen qHTS for inhibitors of ROR gamma transcriptional activity | AID 2546, 2010 | Drosophila S2 Gal4-VP16 UAS-luciferase, luminescence, 20 h | hit rate 3.5% among 310,000 | Potency, µM (titrated, usually from 53.6 µM), for inactives: at the highest dose activity, negative = inhibition, actives largely listed as inhibitors;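 note: Gal4-VP16 expression switched on by copper sulfate through the metallothionein promoter; potency is the fitted concentration of half-maximal effect; % is set by controls: 0 for no effect and ±100 for the full control effect; nearly all actives have a fitted effect of over 50% in size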
IL1B secr inh: qHTS for Inhibitors of Inflammasome Signaling: IL-1-beta AlphaLISA Primary Screen; activity change, % at 57.5 µM; THP-1 LPS/ATP IL-1B secretion, AlphaLISA, 16 h; hits give low values; hit rate 4.7% among 360,000; in the data active = activity change below about -50%; inconclusive = mostly about -30% to -49%; note: % is set by controls: 0 for no effect and ±100 for the full control effect
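THP-1 cells pretreated 1 hr with compounds (up to 57.5 uM final), then stimulated with LPS (250 ng/mL final) plus ATP (1.25 mM final); secreted IL-1B measured by AlphaLISA after 16 hr, decreased signal indicating inhibition.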
MCF10A rerep: A quantitative high throughput screen for small molecules that induce DNA re-replication in MCF 10a normal breast cells; MCF 10A DNA re-replication, Hoechst nuclear intensity, 48 h; Potency, µM (top dose mostly 46.1 µM), for the others: at the top dose activity, positive = re-replication, usual class: activators; hit rate 2.9% among 350,000; AID 624296, 2012; note: potency is the fitted concentration of half-maximal effect; % of control where 0% means no effect; nearly all actives have a fitted effect of over 50% in size
RORg inh: qHTS for inhibitors of ROR gamma transcriptional activity | hit rate 5.4% among 310,000 | Nuclear receptor ROR-gamma (Mus musculus), P51450 | Drosophila S2 Gal4-RORgamma UAS-luciferase reporter, 20 h | AID 2551, 2010 | Potency, µM (titrated, usually from 53.6 µM), without a hit: top-dose activity change, negative = inhibition, hits mostly inhibitors; note: potency is the fitted concentration of half-maximal effect; % is set by controls: 0 for no effect and ±100 for the full control effect; nearly all actives have a fitted effect of over 60% in size
Target sequence (P51450 whole entry, looked up, the tested form may be a part): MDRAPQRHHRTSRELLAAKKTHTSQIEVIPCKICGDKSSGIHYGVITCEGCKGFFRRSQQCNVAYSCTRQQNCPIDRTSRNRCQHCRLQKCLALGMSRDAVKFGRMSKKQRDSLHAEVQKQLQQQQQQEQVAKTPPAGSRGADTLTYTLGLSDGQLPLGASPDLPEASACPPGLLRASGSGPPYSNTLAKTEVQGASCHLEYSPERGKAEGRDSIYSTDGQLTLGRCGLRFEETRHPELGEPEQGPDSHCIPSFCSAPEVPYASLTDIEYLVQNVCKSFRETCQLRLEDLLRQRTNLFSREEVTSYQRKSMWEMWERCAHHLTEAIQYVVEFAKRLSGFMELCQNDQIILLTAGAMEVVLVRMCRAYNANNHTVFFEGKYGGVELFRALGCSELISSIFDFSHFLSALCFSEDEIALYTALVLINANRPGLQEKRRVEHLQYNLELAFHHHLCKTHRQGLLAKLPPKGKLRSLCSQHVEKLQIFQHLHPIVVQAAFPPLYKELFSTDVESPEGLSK
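Luminescence from a UAS-regulated Photinus luciferase reporter in stably transfected Drosophila Schneider cells is measured; decreased signal marks ROR gamma inhibition. Fusion expression is induced by 700 uM copper sulfate for 20 hr.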
Numbers without * were called inactive; ? = inconclusive; . = no result shown; ! = not active in a repeat; [ ] = another dose, or the depositor's remark. Unless noted, calls come from the whole dose curve; as a rule, active = well fitted curve in the direction sought with a large enough effect; inconclusive = small, poorly fitted or top-dose-only effect, or another doubt; inactive = no such curve, though single readings can be large; an effect the other way counts as inactive or inconclusive.

SMILES | SW480 rereplic | VP16 counter | IL1B secr inh | MCF10A rerep | RORg inh
O=c1cccc2n1CC1CC2CN(CCO)C1 (centres undefined) | . | 1.7% | . | . | 9.9%
CCOC(=O)c1c(-n2c(C)cc(C=C3C(=O)NC(=S)NC3=O)c2C)sc2c1CCCC2 | ? | ? | -109.6* | 18.4µM* | 12.6µM*
COC(=O)C(O)(c1ccc(NC(=O)NC2CCCCC2)cc1)C(F)(F)F (centres undefined) | -691.0% | 2.5% | 12.9 | -7.8% | ?
Cc1ccc(/C=C2\C(=O)NC(=S)N(c3ccc(F)cc3)C2=O)s1 | 10.3% | -6.6% | -107.8* | ? | 12.9%
c1ccc2c(c1)CCCC2 | . | -6.7% | . | . | 1.7%
CN1CCN(c2ccc([N+](=O)[O-])c(N3CCCCC3)c2)CC1 | -4.4% | 5.1% | 5.7 | ? | -2.4%
CCCCOc1ccc(CCN)cc1Cl | 4.4% | -5.7% | -68.8* | ? | 14.9%
c1ccc(CCNCc2ccccc2)cc1 | -3.8% | -4.7% | -7.0 | -2.4% | 1.6%
COc1ccc(CN2CCN(C(=O)Cn3c(=O)oc4cc(Cl)ccc43)CC2)c(OC)c1OC | 18.9% | ? | -29.3 | 24.7% | ?
CCc1ccc2c(c1)Sc1ccccc1CC2N1CCN(C)CC1 (centres undefined) | 25.9µM* | . | -65.0* | ? | .
CCN(CC)CCCC(C)N=C(c1ccccc1)c1c(O)n(C)c(=O)n(C)c1=O (centres undefined) | 0.4% | -0.8% | 11.3 | -14.2% | 0.631µM*
CC12CC(=O)C3C(CCC4CC(=O)C=CC43C)C1CCC2=O (centres undefined) | -1.0% | . | -93.0* | 10.9% | .
COC(=O)C(O)(c1ccc(NC(=S)NC(=O)c2ccc(Cl)cc2Cl)cc1)C(F)(F)F (centres undefined) | 40.2% | ? | -1.0 | ? | 5.01µM*
CC1CC(=O)O1 (centres undefined) | . | -3.6% | . | . | -5.9%
C/C(=N\NC(=S)Nc1ccccc1)c1c(O)n(C)c(=O)n(C)c1=O | 1.6% | ? | 0.0 | ? | 8.91µM*
CCOc1ccc(N(CC)S(=O)(=O)c2ccc3c(c2)oc(=O)n3C)cc1 | -11.7% | 8.3% | 18.4 | ? | ?
C(=NN1CCCCCC1)c1c[nH]c2ccccc12 | 1.3% | . | 7.8 | 29.2% | .
C=CCCC#N | . | -12.9% | . | . | -8.2%
Oc1cc(Cl)ccc1Cl | . | -7.5% | . | . | 17.0%
CC/C(=N\NC(=O)c1ccccc1)c1c(O)n(C2CCCCC2)c(=O)[nH]c1=O | -21.1% | ? | 6.5 | -3.1% | 14.1µM*
O=C1NC(=O)C(Cc2ccccc2)(Cc2ccccc2)C(=O)N1Cc1ccccc1 | ? | . | -53.8* | ? | .
COC(=O)[C@@H]1C[C@H](OC(C)=O)C(=O)[C@H]2[C@@]1(C)CC[C@H]1C(=O)O[C@H](c3ccoc3)C[C@]21C | . | -19.6% | . | . | 24.0%
COCCN(C(=O)CCl)c1c(C)cccc1C | . | 11.2% | . | . | 9.7%
CC/C(=N\NC(=O)c1ccccc1Cl)c1c(O)n(C2CCCCC2)c(=O)[nH]c1=O | 1.0% | 12.6µM* | 14.8 | 19.7% | 7.94µM*
CCOC(=O)[C@]12Cc3cc(C)ccc3[C@H]1N(CCC(=O)OC)C(=O)c1cc(OC)ccc12 | . | . | -124.0* | . | .
SMILES | SW480 rereplic | VP16 counter | IL1B secr inh | MCF10A rerep | RORg inh
C=C1Nc2ccccc2C(=O)N1c1ccccc1C | -5.8% | 3.5% | . | 6.1% | 7.7%
CCCc1cc2c(n1CCO)C(C)C1CN(C(=O)c3ccccc3)C(C)(C(=O)OC)C21 (centres undefined) | . | -13.2% | . | . | 0.5%
Cc1ccccc1NC(=O)c1cc(-c2ccccc2)n(CCCN2CCOCC2)c1C | -3.5% | 0.5% | -5.4 | 14.1% | -5.6%
NCC(=O)c1ccccc1 | -1.8% | -3.5% | 5.6 | -0.6% | -36.8%
CCC1(C)OC(c2ccccc2)=C/C(=C/C=C2C(=O)NC(=O)NC2=O)O1 (centres undefined) | ? | 3.6% | 10.3 | 20.6µM* | -28.8%
CCn1nc(-c2cccs2)nc2c(=O)n(C)c(=O)nc1-2 | ? | 1.26µM* | -67.6* | 0.731µM* | 0.794µM*
O=C(Oc1ccccc1)N1CCC[C@@]2(CCN(Cc3cc(C(F)(F)F)cc(C(F)(F)F)c3)C2)C1 | . | 0.8% | . | . | 19.6%
Cc1ccccc1Cn1cnc2c(oc3ccccc32)c1=O | 1.1% | 26.5% | -17.6 | ? | 3.98µM*
C[C@@H]1O[C@@H](O[C@H]2CC[C@@H](O[C@H]3[C@H](O)C[C@H](c4ccc5c(c4O)C(=O)C4=C(C5=O)[C@@]5(O)C(=O)C[C@](C)(O[C@H]6CC[C@H](O[C@H]7C=CC(=O)[C@H](C)O7)[C@H](C)O6)C[C@@]5(O)C=C4)O[C@@H]3C)O[C@H]2C)C=CC1=O | . | -10.3% | . | . | 0.501µM*
COc1ccc(C(=O)O)cc1OC | -1.3% | 13.6% | -11.0 | 14.7% | 19.9%
C[C@@]12CC(=O)[C@H]3[C@@H](CCC4=CC(=O)CC[C@]43C)[C@H]1CCC2=O | . | -0.6%[17 µM] | . | . | 6.7%[16.9 µM]
COC(=O)C12OCC34C(CC5C(C)=C(O)C(=O)CC5(C)C3C(O)C1O)OC(=O)C(OC(=O)/C=C(\C)C(C)C)C24 (centres undefined) | ? | . | -98.2* | 18.3% | .
O=C(/C=C/c1ccccc1)c1c(O)n(CCc2ccccc2)c(=O)[nH]c1=O | ? | 22.1% | -23.3 | 8.2µM* | -32.7%[10 µM]
FC(F)(F)c1ccccc1CNCCc1c[nH]c2ccccc12 | ? | 6.4% | -4.2 | 10.3µM* | -2.0%
NNC(N)=S | . | -12.7% | . | . | 14.1µM*
Nc1ccc2c3c(cccc13)CC2 | 16.4µM* | -14.8% | 8.7 | 16.4µM* | -12.5%
[O]=[Cr](=[O])([OH])[O][Cr](=[O])(=[O])[OH] | ? | -3.6% | . | 11.9µM*! | 2.9%[10 µM]
CCCCCCC(=O)N/N=C/c1c(O)n(C(C)CC)c(=S)[nH]c1=O (centres undefined) | ? | ? | 220.2 | ? | 10µM*
O=C(/C=C/c1ccc2c(c1)OCO2)c1c(O)n(CCc2ccccc2)c(=O)[nH]c1=O | ? | 1.5% | -4.9 | 11.6µM* | 5.1%

Bioassay records from PubChem.
